Source: ChEMBL document CHEMBL4513135, “CO-ADD screening of IQOG CSIS (Spain) compounds”
Measured potencies and affinities stand elsewhere.

Key:
Staphylococcus aureus = conditions: Concentration 32 ug.mL-1; ASSAY_TEST Inhibition of Bacterial Growth; detection method Absorption (OD600); MEDIA CAMHB; plate type 384well; NBS; CORNING #3640; time 18 hr
Escherichia coli = conditions: Concentration 32 ug.mL-1; ASSAY_TEST Inhibition of Bacterial Growth; detection method Absorption (OD600); MEDIA CAMHB; plate type 384well; NBS; CORNING #3640; time 18 hr

Row | SMILES | Inhibition (Staphylococcus aureus) [%] | Inhibition (Escherichia coli) [%]
1 | N#CC1=C(Cl)Oc2ccc3ccccc3c2C1c1ccccc1 (configuration not stated) | 24.96 | 12.43
2 | O=C(O)/C(=C\c1ccccc1)NC(=O)c1ccccc1 | 14.68 | 10.16
3 | CCOC(=O)C1=C(C)NC(N)=C(C#N)C1c1ccc(OC)cc1 (configuration not stated) | 20.75 | -7.34
4 | N#C[C@]1(Br)C(=N)Oc2ccc3ccccc3c2[C@@H]1c1ccc([N+](=O)[O-])cc1 | 26.21 | 11.8
5 | CCOC(=O)C1=C(C)OC(N)=C(C#N)C1c1cccs1 (configuration not stated) | 8.64 | -14.26
6 | CNC(=O)c1c(Cl)c2cc(OCc3ccccc3)ccc2n1C | 21.87 | -12.2
7 | C#CCN(C)c1nc(NCC2CCN(Cc3ccccc3)CC2)c(C#N)c(-c2ccccc2)c1C#N | 6.97 | -2.4
8 | COc1[nH]c(=O)ccc1C#N | 31.13 | -5.91
9 | O=C(N/N=C/c1ccc(Cl)cc1)c1cc2ccccc2[nH]1 | 1.43 | 20.07
10 | Cc1ccc2[nH]c(=O)c(C=O)cc2c1 | 3.11 | -7.4
11 | COc1nc2nc3c(c(N)c2cc1C#N)CCCC3.Cl | 7.17 | -4.74
12 | NNC(=O)C1(NC(=O)c2ccccc2)CC1c1cccc(O)c1 (configuration not stated) | 12.61 | 5.57
13 | COc1nc2nc3c(c(N)c2cc1C#N)CCCC3 | 30.12 | -3.63
14 | COc1ccc(C2C(C#N)=C(N)Oc3[nH]nc(C)c32)cc1 (configuration not stated) | 4.82 | 6.91
15 | CNC(=O)c1cc2cc(OCc3ccccc3)ccc2n1C | 23.23 | -13.67
16 | C#CCNc1ncc(C#N)c(N)n1 | 8.61 | -16.66
17 | COc1ccc2c(ccn2C)c1 | 6.16 | 8.07
18 | N#CC1=C(N)Oc2c(ccc3ccccc23)C1c1ccc(O)cc1 (configuration not stated) | 21.57 | -18.15
19 | CCOC(=O)C1=C(C)OC(N)=C(C#N)C1c1ccccc1 (configuration not stated) | 25.42 | -7.58
20 | N#Cc1cc(C#N)c(NCCCC2CCN(Cc3ccccc3)CC2)nc1N | 49.11 | -3.28
21 | O=C(COc1ccc2ccccc2c1)N/N=C/c1c[nH]c2ccccc12 | 3.21 | 6.84

Row | SMILES | Inhibition (Staphylococcus aureus) [%] | Inhibition (Escherichia coli) [%]
22 | CNC(=O)NC1(C(=O)O)CC1c1ccccc1 (configuration not stated) | 10.75 | 8.23
23 | CCOC(=O)C1=C(C)OC(N)=C(C#N)C1c1ccc(F)cc1 (configuration not stated) | 19.76 | -10.2
24 | CC1=NC(=Cc2ccc([N+](=O)[O-])cc2)C(=O)O1 | 3.5 | -3.97
25 | COC1=C(C#N)CC(C)C(=O)N1 (configuration not stated) | 16.96 | -13.94
26 | C#CCNc1[nH]c2ccc(O)cc2c1C#N | 30.3 | -3.92
27 | Cc1ccc2nc(Cl)c(/C=N/C(C)(C)C)cc2c1 | 28.46 | 12.92
28 | COC(=O)/C(=C/c1ccc(O)cc1)NC(=O)c1ccccc1 | 4.82 | 15.96
29 | C#CCN(C)Cc1cc2cc(O)ccc2n1C.Cl | 21.22 | -11.62
30 | C=C=CCN(C)Cc1cc2ccccc2n1C.O=C(O)C(=O)O | 31.58 | -19.52
31 | N#Cc1cc(C#N)c(N2CCC(Cc3ccccc3)CC2)nc1N | -2.68 | -8.44
32 | CCOC(=O)c1cc2c(N)c3c(nc2nc1C)CCCC3 | 8.67 | -8.78
33 | CC(C)(C)OC(=O)Nc1ccc(Br)cn1 | 40.42 | -0.9
34 | CC#CCN.Cl | 31.78 | 20.2
35 | CCOc1nc(N)c(C#N)c(-c2ccccc2)c1C#N | 44.16 | -9.76
36 | COc1ccccc1C1c2ccc3ccccc3c2OC(=NBr)C1(Br)C#N (configuration not stated) | 25.54 | -9.86
37 | NC1(C(=O)O)CC1c1ccc2c(c1)OCO2 (configuration not stated) | -7.05 | -7.79
38 | COc1nc2nc3c(c(N)c2cc1C#N)CN(Cc1ccccc1)CC3 | 9.36 | 4.83
39 | Cn1ccnc1C1C2=C(CC(C)(C)CC2=O)Oc2nc3c(c(N)c21)CCCC3 (configuration not stated) | 8.97 | -15.11
40 | C#CCNc1ccc(Cl)nn1 | 21.22 | -28.17
41 | COc1ccc2cc(C3C4=C(CC(C)(C)CC4=O)Oc4nc5c(c(N)c43)CCCCC5)c(Cl)nc2c1 (configuration not stated) | 27.31 | 12.92
